For 36 compounds, neurite formation score results are on record in the supplement of paper PMC8047044.

Values joined by “and” are separate entries in the source; they are usually repeats but may differ in a detail not shown here. Equal entries are not always repeated. Structures can show the parent of a compound that is named as a salt.

In this test the test system is Neuro-2a. As to the kind of experiment: neurite formation score, plate-normalized to DMSO control mean 5.04 (score (0-8 scale)); higher = more or longer neurites. The conditions noted are these: 1 µM. The method, then: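 Neuro-2a mouse neuroblastoma cells in PLL-coated 96-well plates were pre-treated for 1 h in DMEM(+) with each kinase inhibitor at 1 µM, then switched to serum-free DMEM(-) with inhibitor to induce neurite outgrowth and fixed about 2-3 h later. Three blinded observers scored neurite formation from 0 (no neurites) to 8 (long neurites on almost all cells).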
`O=C(Nc1cccnc1)c1cc(-c2ccnc(F)c2)ccc1OCc1ccccc1` displayed a neurite formation score of 3.88. The same measure for `COc1cc2ncnc(Nc3ccc(O)cc3)c2cc1OC`: 5.02; for `Nc1ncnc2c1c(-c1cccc(OCc3ccccc3)c1)cn2C1CC(CN2CCC2)C1` (stereo unspecified): 3.24; for `C[C@@H]1COCCN1c1cc(C2(S(C)(=O)=O)CC2)nc(-c2cccc3[nH]ccc23)n1`: 4.57. On to `C=CC(=O)Nc1cccc(Nc2nc(Nc3ccc(NC4CN(CCF)C4)cc3OC)ncc2C(F)(F)F)c1`, for which the neurite formation score was found to be 4.88. The same measure for `Cc1ccc2c(Nc3ccc(Cl)cc3)nccc2c1Nc1ncccc1-c1ncnc2nc[nH]c12` [B-Raf inhibitor 1]: 2.47; for `FC(F)(F)c1ccc(/C=C/c2nc(COc3ccc(CCCCn4ccnn4)cc3)co2)cc1` [Mubritinib (TAK 165)]: 4.47. The same measure for `O=C(Nc1ccc(OC(F)(F)F)cc1)c1sccc1NCc1ccnc2ccccc12`: 3.91. Under `COc1cc2nccc(Oc3ccc(NC(=O)Nc4cc(C)on4)c(Cl)c3)c2cc1OC` [Tivozanib (AV-951)] stands 4.24. The compound `Nc1cc(C(F)(F)F)c(-c2cc(N3CCOCC3)nc(N3CCOCC3)n2)cn1` had a neurite formation score of 5.24.

In turn, `O=C(Nc1ccc2[nH]nc(-c3ccncc3)c2c1)[C@@H]1CCN(CC(=O)N2CCN(c3ccc(-c4ncccn4)cc3)CC2)C1` displayed a neurite formation score of 3.8. `C#Cc1cccc(Nc2ncnc3cc(OCCOC)c(OCCOC)cc23)c1` [Erlotinib Hydrochloride] had a neurite formation score of 4.57. Under `CN([C@@H](Cc1ccc(OS(=O)(=O)c2cccc3cnccc23)cc1)C(=O)N1CCN(c2ccccc2)CC1)S(=O)(=O)c1cccc2cnccc12` stands 2.9; under `CN(C)Cc1cccc(N=C(c2ccccc2)c2c(O)[nH]c3cc(C(=O)N(C)C)ccc23)c1`, 4.9.

Compound `CN(C)CCSSCCNC(=O)C1CCN(C(=O)CSc2ccc(Cl)cc2)CC1` displayed a neurite formation score of 3.63. In turn, `O=C1NC(=O)C(c2cnc3ccccn23)=C1c1cn2c3c(cc(F)cc13)CN(C(=O)N1CCCCC1)CC2` gave a neurite formation score of 3.47. `C[C@H]1Oc2cc(cnc2N)-c2c(nn(C)c2C#N)CN(C)C(=O)c2ccc(F)cc21` registered a neurite formation score of 4.21.

In the case of `Cc1cc(N2CCOCC2)cc2[nH]c(-c3c(NC[C@@H](O)c4cccc(Cl)c4)cc[nH]c3=O)nc12`, the neurite formation score is 3.57. The same measure for `Cc1ccc(NC(=O)c2ccc(CN3CCN(C)CC3)cc2)cc1Nc1nccc(-c2cccnc2)n1` [Imatinib (STI571)]: 4.54. `CN(C)C1CCN(C(=O)c2ccc(NC(=O)Nc3ccc(-c4nc(N5CCOCC5)nc(N5CCOCC5)n4)cc3)cc2)CC1` came in with a neurite formation score of 4.14.

The compound `Cc1[nH]nc2ccc(-c3cncc(OC[C@@H](N)Cc4ccccc4)c3)cc12` displayed a neurite formation score of 4.63. The same measure for `Cc1ccc(-c2csc3ncnc(SCCC(=O)O)c23)cc1`: 4.02; for `COc1cc(Nc2ncc(F)c(Nc3ccc4c(n3)NC(=O)C(C)(C)O4)n2)cc(OC)c1OC`: 5.63; for `CNC(=O)c1cc(Oc2ccc(NC(=O)Nc3ccc(Cl)c(C(F)(F)F)c3)c(F)c2)ccn1` [Regorafenib monohydrate]: 4.69. Regarding `CCc1cc(Nc2nccc(-c3c(-c4ccc(OC)c(C(=O)Nc5c(F)cccc5F)c4)nc4ccccn34)n2)c(OC)cc1N1CCC(N2CCN(S(C)(=O)=O)CC2)CC1`, the neurite formation score is 4.91.

`COc1cc2c(Oc3ccc4[nH]c(C)cc4c3F)ncnc2cc1OCCCN1CCCC1` [Cediranib (AZD217)] showed a neurite formation score of 3.91. Regarding `Cc1cc(C(C)Nc2ccccc2)c2nc(N3CCOCC3)cc(=O)n2c1` (stereo unspecified), the neurite formation score worked out at 4.47. Turning to `CC(=O)Nc1cccc(-n2c(=O)n(C3CC3)c(=O)c3c(Nc4ccc(I)cc4F)n(C)c(=O)c(C)c32)c1`, the neurite formation score turned out to be 3.57. Take `c1ccc2c(-c3cnn4cc(-c5ccc(N6CCNCC6)cc5)cnc34)ccnc2c1`: the neurite formation score is 5.14 and 4.47.

Compound `COc1ccc(-c2cnc3c(-c4cccc5ncccc45)cnn3c2)cc1` registered a neurite formation score of 3.88. As to `CCn1cc(-c2ccnc3[nH]c(-c4cccc(CN(C)C)c4)cc23)c(-c2ccc(NC(=O)N(C)C)cc2)n1`, the neurite formation score came to 4.69. Under `CCc1ccc(/C=C2/SC(=S)NC2=O)cc1` stands 5.57.

With `CCCCCCCCCCCCCCCc1cccc(O)c1C(=O)O` [Anacardic acid], the neurite formation score worked out at 4.02. The compound `Nc1ncnc2c1c(-c1cnc3[nH]ccc3c1)nn2C1CCCC1` had a neurite formation score of 3.21. Under `N#Cc1c(O)c2c(-c3ccc(-c4ccccc4O)cc3)csc2[nH]c1=O` stands 5.69; under `O=C(NC(NC(=S)Nc1ccc(F)c([N+](=O)[O-])c1)C(Cl)(Cl)Cl)C(c1ccccc1)c1ccccc1` (stereo unspecified), 3.96.
